Experimental data taken from PubChem BioAssay (Tox21).
Values without a mark were called inactive. Inconclusive results are not listed. Where a call stands in place of a potency, no number is given. Active and inactive are the calls of the source. Calls follow the shape of the dose curve; as a rule, active = well fitted curve in the direction sought with a large enough effect in the repeat runs; inconclusive = weak or mixed curves; inactive = no such curve, though single readings can be large; an effect the other way counts as inactive or inconclusive.

Experiments:
[1] = Caspase-3/7 induction in HepG2 cells by small molecules, qHTS assay (AID 1346978); also: nearly all actives have a fitted effect of over 15% in size
Method in brief: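 Wild-type HepG2 cells, 2,000/well, settled 5 hr at 37 C and 5% CO2, then compound-treated for 17 hr; caspase-3/7 activity read by luminescent Caspase-Glo 3/7 after 30 min at room temperature.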

[2] = Caspase-3/7 induction in CHO-K1 cells by small molecules, qHTS cell viability counter screen (AID 1346979); also: nearly all actives have a fitted effect of over 35% in size; also: potency is read from the fitted curve at half-maximal effect
Method in brief: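 Wild-type CHO-K1 cells were seeded at 1,500 per well, rested 5hr at 37 C, then exposed to compounds in DMSO. After 16hr, CellTiter-Fluor reagent was added and fluorescence read 1hr later as the viability measure.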

[3] = Caspase-3/7 induction in CHO-K1 cells by small molecules, qHTS assay (AID 1346980); also: nearly all actives have a fitted effect of over 15% in size
Method in brief: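 Wild-type CHO-K1 cells exposed to compounds for 17hr at 37 C, 5% CO2. Caspase-3/7 activity then measured by Caspase-Glo 3/7 luminescence after 30min at room temperature.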

[4] = Caspase-3/7 induction in HepG2 cells by small molecules, qHTS cell viability counter screen (AID 1346981); also: series mostly up to about 92 µM; nearly all actives have a fitted effect of over 30% in size
Method in brief: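 Fluorescence read-out of live-cell protease activity (CellTiter-Fluor) after 1 hr with reagent. This was measured in the same wells as the caspase-3/7 luminescence, on HepG2 cells exposed to DMSO-dissolved compounds for 16 hr at 37 C.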

[5] = molecular target: Cytochrome P450 2D6 (Homo sapiens) (UniProt P10635); experiment: Cytochrome P450 Family 2 Subfamily D Member 6 (CYP2D6) small molecule antagonists: luciferase reporter qHTS assay (AID 1671196); also: nearly all actives have a fitted effect of over 50% in size; also: potency is read from the fitted curve at half-maximal effect
Method in brief: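 Luminogenic proluciferin substrate, CYP2D6 enzyme; 10 min RT preincubation with compound, NADPH regeneration system added, 1 h RT. Stop/detection reagent, 20 min RT, luminescence read (RLU). Signal proportional to CYP activity.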

[6] = molecular target: Cytochrome P450 2C19 (Homo sapiens) (UniProt P33261); experiment: Cytochrome P450 Family 2 Subfamily C Member 19 (CYP2C19) small molecule antagonists: luciferase reporter qHTS assay (AID 1671197); also: nearly all actives have a fitted effect of over 65% in size; also: potency is read from the fitted curve at half-maximal effect
Method in brief: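 Inhibition of CYP2C19 was scored from loss of luminescence in a P450-Glo proluciferin substrate assay, NADPH-started and run 1 h at 37C, with ketoconazole as positive control.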

[7] = molecular target: Cytochrome P450 2C9 (Homo sapiens) (UniProt P11712); experiment: Cytochrome P450 Family 2 Subfamily C Member 9 (CYP2C9) small molecule antagonists: luciferase reporter qHTS assay (AID 1671198); also: nearly all actives have a fitted effect of over 50% in size; also: potency is read from the fitted curve at half-maximal effect
Method in brief: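 P450-Glo proluciferin substrate with CYP2C9 enzyme; 10 min RT preincubation, then NADPH regeneration 1 h at 37C; luciferin detection reagent 20 min RT, luminescence in relative luminescence units.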

[8] = molecular target: Cytochrome P450 1A2 (Homo sapiens) (UniProt P05177); experiment: Cytochrome P450 Family 1 Subfamily A Member 2 (CYP1A2) small molecule antagonists: luciferase reporter qHTS assay (AID 1671199); also: nearly all actives have a fitted effect of over 50% in size; also: potency is read from the fitted curve at half-maximal effect
Method in brief: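 Luminescence readout (relative luminescence units) after luciferin detection reagent, 20 min RT. Preceded by 1 h room-temperature CYP1A2 reaction with NADPH regeneration solution following 10 min compound preincubation with enzyme and proluciferin substrate. Furafylline positive control.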

[9] = molecular target: Voltage-gated inwardly rectifying potassium channel KCNH2 (Homo sapiens) (UniProt Q12809); experiment: Human Ether-a-go-go-Related Gene (hERG) channel small molecule antagonists: fluorescence cell-based qHTS assay (AID 1671200);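 also: hERG-expressing U2OS cells given a thallium stimulus after FluxOR II dye loading; series mostly up to about 77 µM; nearly all actives have a fitted effect of over 50% in size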
Method in brief: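 U2OS cells expressing the channel were plated at 1000 cells/well, incubated overnight at 37 C, then loaded with FluxOR II thallium-sensitive dye for 1 h at room temperature in the dark, with a further 10 min at room temperature before stimulation.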

[10] = molecular target: Cytochrome P450 3A4 (Homo sapiens) (UniProt P08684); experiment: Cytochrome P450 Family 3 Subfamily A Member 4 (CYP3A4) small molecule antagonists: luciferase reporter qHTS assay (AID 1671201); also: nearly all actives have a fitted effect of over 50% in size; also: potency is read from the fitted curve at half-maximal effect
Method in brief: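 P450-Glo CYP3A4 system with proluciferin substrate; compounds preincubated 10 min RT with enzyme-substrate mix, then NADPH regeneration added for 1 h RT. Detection reagent 20 min, luminescence read as relative luminescence units.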

Sequence of Cytochrome P450 2D6 (Homo sapiens) (P10635 whole entry, looked up): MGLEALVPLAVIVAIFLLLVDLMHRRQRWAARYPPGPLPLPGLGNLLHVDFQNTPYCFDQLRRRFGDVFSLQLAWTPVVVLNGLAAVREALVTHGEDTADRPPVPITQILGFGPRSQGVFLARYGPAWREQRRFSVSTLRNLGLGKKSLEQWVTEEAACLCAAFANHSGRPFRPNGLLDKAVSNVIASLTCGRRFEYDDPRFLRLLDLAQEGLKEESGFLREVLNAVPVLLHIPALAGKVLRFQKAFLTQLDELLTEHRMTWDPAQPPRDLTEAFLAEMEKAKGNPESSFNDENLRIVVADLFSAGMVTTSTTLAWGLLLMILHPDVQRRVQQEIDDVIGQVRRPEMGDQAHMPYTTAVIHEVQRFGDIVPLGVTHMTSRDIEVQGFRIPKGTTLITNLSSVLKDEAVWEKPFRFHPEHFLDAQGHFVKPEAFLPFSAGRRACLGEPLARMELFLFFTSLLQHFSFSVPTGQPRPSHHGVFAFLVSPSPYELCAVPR
Sequence of Cytochrome P450 1A2 (Homo sapiens) (P05177 whole entry, looked up): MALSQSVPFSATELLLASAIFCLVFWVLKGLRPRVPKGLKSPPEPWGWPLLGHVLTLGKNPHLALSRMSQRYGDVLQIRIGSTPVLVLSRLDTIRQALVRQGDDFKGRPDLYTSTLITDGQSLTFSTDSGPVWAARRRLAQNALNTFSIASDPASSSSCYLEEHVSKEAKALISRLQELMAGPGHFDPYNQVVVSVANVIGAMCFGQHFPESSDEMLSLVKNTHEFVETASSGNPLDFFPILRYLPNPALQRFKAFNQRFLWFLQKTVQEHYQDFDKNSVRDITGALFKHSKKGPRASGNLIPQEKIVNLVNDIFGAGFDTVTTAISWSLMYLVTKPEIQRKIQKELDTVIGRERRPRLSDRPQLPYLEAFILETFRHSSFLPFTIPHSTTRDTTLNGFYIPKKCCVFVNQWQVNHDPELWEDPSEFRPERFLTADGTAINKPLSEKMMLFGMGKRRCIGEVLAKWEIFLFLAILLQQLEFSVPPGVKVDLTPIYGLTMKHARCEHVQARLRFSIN
Sequence of Cytochrome P450 2C9 (Homo sapiens) (P11712 whole entry, looked up): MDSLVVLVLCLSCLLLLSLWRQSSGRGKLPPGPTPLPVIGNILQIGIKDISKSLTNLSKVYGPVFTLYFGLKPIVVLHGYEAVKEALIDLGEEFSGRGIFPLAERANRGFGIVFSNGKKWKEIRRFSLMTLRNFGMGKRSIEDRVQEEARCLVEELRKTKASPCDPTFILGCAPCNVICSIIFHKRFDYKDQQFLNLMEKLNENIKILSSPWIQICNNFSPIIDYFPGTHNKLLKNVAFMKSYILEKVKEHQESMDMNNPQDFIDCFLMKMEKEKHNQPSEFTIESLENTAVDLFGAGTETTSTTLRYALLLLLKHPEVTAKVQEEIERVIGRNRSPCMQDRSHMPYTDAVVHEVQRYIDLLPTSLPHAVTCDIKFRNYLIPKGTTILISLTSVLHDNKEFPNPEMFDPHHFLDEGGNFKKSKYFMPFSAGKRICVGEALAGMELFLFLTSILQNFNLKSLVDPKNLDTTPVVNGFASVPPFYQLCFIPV
Sequence of Voltage-gated inwardly rectifying potassium channel KCNH2 (Homo sapiens) (Q12809 whole entry, looked up): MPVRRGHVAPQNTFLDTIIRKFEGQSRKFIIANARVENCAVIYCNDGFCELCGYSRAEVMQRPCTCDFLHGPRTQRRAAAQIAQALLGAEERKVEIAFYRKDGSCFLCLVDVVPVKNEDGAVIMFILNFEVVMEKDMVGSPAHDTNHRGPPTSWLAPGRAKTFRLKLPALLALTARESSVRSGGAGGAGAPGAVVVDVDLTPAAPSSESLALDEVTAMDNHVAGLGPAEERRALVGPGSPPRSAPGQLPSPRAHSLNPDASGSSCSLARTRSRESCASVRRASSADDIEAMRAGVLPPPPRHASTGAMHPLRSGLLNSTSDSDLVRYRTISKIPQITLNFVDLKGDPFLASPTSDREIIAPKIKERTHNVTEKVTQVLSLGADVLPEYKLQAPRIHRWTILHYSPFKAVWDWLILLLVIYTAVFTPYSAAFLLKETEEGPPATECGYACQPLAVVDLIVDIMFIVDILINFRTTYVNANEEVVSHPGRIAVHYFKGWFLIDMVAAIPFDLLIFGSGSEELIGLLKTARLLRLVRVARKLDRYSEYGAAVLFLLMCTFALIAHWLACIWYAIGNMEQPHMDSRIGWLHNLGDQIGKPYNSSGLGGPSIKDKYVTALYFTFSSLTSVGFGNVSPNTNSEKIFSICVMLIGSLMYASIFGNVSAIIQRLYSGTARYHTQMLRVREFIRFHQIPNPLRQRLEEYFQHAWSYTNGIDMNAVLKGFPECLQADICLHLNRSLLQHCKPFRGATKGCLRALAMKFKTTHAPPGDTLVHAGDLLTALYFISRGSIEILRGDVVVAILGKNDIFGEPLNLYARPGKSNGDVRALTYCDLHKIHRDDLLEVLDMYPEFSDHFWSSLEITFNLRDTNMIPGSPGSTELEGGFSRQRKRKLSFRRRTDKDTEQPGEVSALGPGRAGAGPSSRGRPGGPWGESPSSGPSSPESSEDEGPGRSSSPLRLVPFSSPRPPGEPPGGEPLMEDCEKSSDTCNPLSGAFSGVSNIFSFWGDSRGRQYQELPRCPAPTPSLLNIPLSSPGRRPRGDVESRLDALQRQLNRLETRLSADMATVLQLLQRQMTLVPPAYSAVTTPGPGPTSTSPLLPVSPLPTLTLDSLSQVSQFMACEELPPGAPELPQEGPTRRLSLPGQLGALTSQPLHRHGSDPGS
Sequence of Cytochrome P450 3A4 (Homo sapiens) (P08684 whole entry, looked up): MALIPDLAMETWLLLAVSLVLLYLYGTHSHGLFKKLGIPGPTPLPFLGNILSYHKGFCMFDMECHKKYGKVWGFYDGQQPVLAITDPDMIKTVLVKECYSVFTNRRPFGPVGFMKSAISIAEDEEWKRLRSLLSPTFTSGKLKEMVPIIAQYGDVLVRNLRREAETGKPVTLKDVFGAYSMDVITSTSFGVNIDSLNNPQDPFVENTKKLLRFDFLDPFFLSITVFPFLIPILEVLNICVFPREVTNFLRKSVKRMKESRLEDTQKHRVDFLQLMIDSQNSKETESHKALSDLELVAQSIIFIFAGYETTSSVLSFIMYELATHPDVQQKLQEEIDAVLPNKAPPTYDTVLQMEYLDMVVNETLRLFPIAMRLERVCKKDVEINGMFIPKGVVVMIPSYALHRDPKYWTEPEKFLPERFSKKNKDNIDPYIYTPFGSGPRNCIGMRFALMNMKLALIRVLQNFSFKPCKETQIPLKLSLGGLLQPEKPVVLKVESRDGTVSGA
Sequence of Cytochrome P450 2C19 (Homo sapiens) (P33261 whole entry, looked up): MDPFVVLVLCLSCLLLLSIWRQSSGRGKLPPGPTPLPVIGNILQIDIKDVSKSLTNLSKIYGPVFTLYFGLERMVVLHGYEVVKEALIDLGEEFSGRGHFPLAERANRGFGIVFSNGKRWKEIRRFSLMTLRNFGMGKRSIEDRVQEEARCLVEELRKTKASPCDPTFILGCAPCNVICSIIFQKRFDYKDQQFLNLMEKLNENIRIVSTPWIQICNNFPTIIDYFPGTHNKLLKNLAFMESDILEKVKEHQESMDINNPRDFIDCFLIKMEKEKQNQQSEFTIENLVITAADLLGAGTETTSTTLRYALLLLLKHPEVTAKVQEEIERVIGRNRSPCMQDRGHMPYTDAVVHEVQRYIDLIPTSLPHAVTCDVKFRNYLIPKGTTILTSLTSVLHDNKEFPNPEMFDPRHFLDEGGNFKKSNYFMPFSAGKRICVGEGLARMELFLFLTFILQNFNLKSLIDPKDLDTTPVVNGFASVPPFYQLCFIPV

| SMILES | Potency [1] | Potency [2] | outcome [3] | Potency [4] | Potency [5] | Potency [6] | Potency [7] | Potency [8] | Potency [9] | Potency [10] |
| --- | --- | --- | --- | --- | --- | --- | --- | --- | --- | --- |
| O=[N+]([O-])c1ccc2ncccc2c1 | inactive | inactive | inactive | inactive | 31.8 µM (active) | 40 µM (active) | inactive | 1.59 µM (active) | inactive | inactive |
| CCN(CC)CCNC(=O)c1cc(Cl)c(N)cc1OC | inactive | inactive | inactive | inactive | 7.76 µM (active) | inactive | inactive | inactive | – | inactive |
| CCOC(=O)c1ccc(NC(=O)CN2CCCCC2)cc1 | inactive | inactive | inactive | inactive | 17.4 µM (active) | inactive | – | 32.3 µM (active) | inactive | inactive |
| CC1=CC[C@@]23C[C@@H]1C(C)(C)[C@@H]2CC[C@H]3C | inactive | inactive | inactive | inactive | inactive | – | – | – | inactive | 79.6 µM (active) |
| O=C(c1ccccc1)C1CCC1 | inactive | inactive | inactive | inactive | inactive | inactive | inactive | inactive | inactive | inactive |
| CCC(CO)(CO)[N+](=O)[O-] | inactive | inactive | inactive | inactive | inactive | inactive | inactive | inactive | inactive | inactive |
| COc1ccc(-c2cc(=S)ss2)cc1 | inactive | 29.8 µM (active) | inactive | inactive | – | 9.77 µM (active) | 12.3 µM (active) | 0.911 µM (active) | inactive | – |
| CCC1CCC(CCC(=O)O)C1 (stereo unspecified) | inactive | inactive | inactive | inactive | inactive | 40.8 µM (active) | 36.4 µM (active) | – | – | inactive |
| O=S(=O)(Cl)c1c(Cl)cccc1Cl | inactive | inactive | inactive | inactive | 25.1 µM (active) | inactive | inactive | inactive | inactive | inactive |
